In this assay the test system is STK17A.
On to `C[C@@H]1CCNC(=O)c2cc3ccc(C(=O)Nc4nc5ccccc5n4CCCN(C)C)cc3n21` [BI00645435], for which the Kinases covered entry is “STK17A”. The same measure for `CNc1nc(-c2ccc3c(N)n[nH]c3c2)cc(N2C[C@@H](C(=O)Nc3ccccc3)CC[C@H]2C)n1` [GSK2298859]: “STK17A”; for `C[C@H]1CC[C@@H](C(=O)Nc2ccccc2)CN1c1cc(-c2ccc3c(N)n[nH]c3c2)nc(N)n1` [GSK2283293]: “STK17A”. As for `CC(C)c1cc(-c2ccc3c(N)n[nH]c3c2)nc(N)n1` [GSK2250882], the Kinases covered result is reported as “STK17A”.

These data come from article PMC7826789 (International Journal of Molecular Sciences, 2021).
